Experimental findings from PubChem BioAssay are described below.

Usually inhibition stands for the drop in the measured response relative to a control, in per cent.

A short description of experiment [1]: StAR promoter reporter inhibitors, counter-screen for LRH-1 inverse agonist project, cell-based, luminescence, high throughput (AID 651611; in the data active = inhibition above about 28%). The settings on record: StAR promoter luciferase reporter counterscreen, at 3.6 µM, stronger effect = higher value. On the technique in general: The purpose of a counterscreen is to sort out artefacts and off-target activity.
Experiment [2] concerns the target Nuclear receptor subfamily 5 group A member 2 (Homo sapiens) (UniProt O00482). The experiment in a line: NR5A2 activity suppression in reporter cells – cell-based, luminescence, confirmation (AID 651613; in the data active = inhibition above about 42%;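 also: HEK293T cells co-transfected with LRH-1 and StAR promoter luciferase reporter; 0% = vehicle wells and 100% = parental cells lacking receptor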). The settings on record: cell-based LRH-1 luciferase reporter, inverse agonism; at 3.6 µM; stronger effect = higher value.
The target of experiment [3] is Steroidogenic factor 1 (Homo sapiens) (UniProt Q13285). The experiment in a line: inverse agonism at SF1 nuclear receptor – cell-based, luminescence, high throughput, counter-screen for LRH-1 inverse agonist project (AID 651614).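 Also: cells cotransfected with StAR promoter reporter and SF1 expression vector; 0% = vehicle on cells with receptor and 100% = vehicle on cells lacking receptor.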 The settings on record: cell-based SF1 luciferase reporter, at 3.6 µM, stronger effect = higher value.
Chain of Steroidogenic factor 1 (Homo sapiens) (Q13285 whole entry, looked up, the tested form may be a part): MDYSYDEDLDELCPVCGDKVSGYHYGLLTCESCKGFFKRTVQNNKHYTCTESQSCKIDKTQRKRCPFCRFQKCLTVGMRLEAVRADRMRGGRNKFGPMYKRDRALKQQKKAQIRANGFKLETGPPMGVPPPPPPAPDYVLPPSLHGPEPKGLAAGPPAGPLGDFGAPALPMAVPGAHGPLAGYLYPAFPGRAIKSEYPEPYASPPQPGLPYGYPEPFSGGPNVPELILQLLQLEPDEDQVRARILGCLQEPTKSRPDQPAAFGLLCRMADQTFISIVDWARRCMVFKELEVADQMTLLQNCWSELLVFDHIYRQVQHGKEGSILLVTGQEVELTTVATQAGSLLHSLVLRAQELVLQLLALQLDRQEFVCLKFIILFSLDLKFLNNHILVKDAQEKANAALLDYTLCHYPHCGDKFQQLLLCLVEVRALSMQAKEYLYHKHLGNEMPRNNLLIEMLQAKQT
A short description of experiment [4]: compounds suppressing VP16-driven luciferase signal – cell-based, luminescence, high throughput, counter-screen for LRH-1 inverse agonist project (AID 651615; in the data active = inhibition above about 33%). The settings on record: Gal4-VP16 luciferase reporter cells, at 3.6 µM, stronger effect = higher value.
In experiment [5] the test system is transactivating tegument protein VP16 (Human herpesvirus 1). The experiment in a line: compounds suppressing VP16-driven luciferase signal – cell-based, luminescence, single concentration, counter-screen for SRC2 inhibitor project (AID 652007; in the data active = inhibition above about 36%). The settings on record: cell-based VP16 transactivation luciferase reporter, at 8.9 µM, stronger effect = higher value.
The target of experiment [6] is Nuclear receptor coactivator 2 (Homo sapiens) (UniProt Q15596). Kind of experiment: inhibition of GAL4-SRC2 driven luciferase expression – cell-based, luminescence, HEK293, triplicate, confirmation (AID 652008;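 active = mean inhibition above 46.5%, the solvent-only control mean plus 3 SD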;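 also: 0% = DMSO-treated cells and 100% = Gossypol at 36 µM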). The settings on record: HEK293 GAL4-SRC2 luciferase reporter, at 8.9 µM, stronger effect = higher value. Background: A reporter such as luciferase makes a cellular process visible.
Chain of Nuclear receptor coactivator 2 (Homo sapiens) (Q15596 whole entry, looked up, the tested form may be a part): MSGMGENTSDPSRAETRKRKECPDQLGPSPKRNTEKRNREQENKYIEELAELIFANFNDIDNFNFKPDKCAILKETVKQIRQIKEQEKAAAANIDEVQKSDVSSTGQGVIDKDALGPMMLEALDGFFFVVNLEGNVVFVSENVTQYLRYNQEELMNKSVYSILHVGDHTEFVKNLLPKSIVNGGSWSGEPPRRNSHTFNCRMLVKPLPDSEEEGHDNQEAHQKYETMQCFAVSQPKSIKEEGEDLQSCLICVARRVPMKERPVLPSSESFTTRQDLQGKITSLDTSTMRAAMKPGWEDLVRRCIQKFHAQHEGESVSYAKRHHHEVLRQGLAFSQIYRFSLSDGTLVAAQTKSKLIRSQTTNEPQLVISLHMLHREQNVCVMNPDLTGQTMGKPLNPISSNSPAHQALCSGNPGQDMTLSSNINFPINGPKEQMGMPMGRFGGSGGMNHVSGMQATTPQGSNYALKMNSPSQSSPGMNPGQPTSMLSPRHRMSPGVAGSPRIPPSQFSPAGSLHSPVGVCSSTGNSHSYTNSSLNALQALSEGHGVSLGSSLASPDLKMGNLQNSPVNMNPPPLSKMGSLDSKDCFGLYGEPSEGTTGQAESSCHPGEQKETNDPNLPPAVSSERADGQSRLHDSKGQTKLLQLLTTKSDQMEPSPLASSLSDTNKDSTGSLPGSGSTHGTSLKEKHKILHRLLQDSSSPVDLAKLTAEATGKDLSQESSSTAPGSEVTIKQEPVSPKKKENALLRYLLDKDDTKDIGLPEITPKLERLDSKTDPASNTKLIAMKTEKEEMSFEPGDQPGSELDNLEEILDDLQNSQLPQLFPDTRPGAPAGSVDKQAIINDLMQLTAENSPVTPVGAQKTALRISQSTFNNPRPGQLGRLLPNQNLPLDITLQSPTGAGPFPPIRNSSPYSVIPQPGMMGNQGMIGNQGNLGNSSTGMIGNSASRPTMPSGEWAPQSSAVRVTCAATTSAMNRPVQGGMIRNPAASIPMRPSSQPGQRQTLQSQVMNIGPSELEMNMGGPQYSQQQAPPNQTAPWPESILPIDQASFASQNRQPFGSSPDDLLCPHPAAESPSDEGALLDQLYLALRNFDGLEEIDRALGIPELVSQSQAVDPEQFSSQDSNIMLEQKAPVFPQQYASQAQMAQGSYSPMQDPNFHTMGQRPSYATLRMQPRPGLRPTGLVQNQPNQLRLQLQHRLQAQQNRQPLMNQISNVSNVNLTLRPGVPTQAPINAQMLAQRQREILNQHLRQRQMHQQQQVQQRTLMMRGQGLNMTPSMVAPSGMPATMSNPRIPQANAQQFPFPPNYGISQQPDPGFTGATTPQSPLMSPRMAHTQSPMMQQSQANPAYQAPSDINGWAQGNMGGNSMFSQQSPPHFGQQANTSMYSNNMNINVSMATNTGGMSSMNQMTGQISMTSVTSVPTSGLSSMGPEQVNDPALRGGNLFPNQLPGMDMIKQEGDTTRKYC

Unmarked numbers belong to inactive results. Active and inactive are the calls of the source. Rule as the data show it, unless noted: active = inhibition above about 44%; inactive = the rest.

Chain of Nuclear receptor subfamily 5 group A member 2 (Homo sapiens) (O00482 whole entry, looked up): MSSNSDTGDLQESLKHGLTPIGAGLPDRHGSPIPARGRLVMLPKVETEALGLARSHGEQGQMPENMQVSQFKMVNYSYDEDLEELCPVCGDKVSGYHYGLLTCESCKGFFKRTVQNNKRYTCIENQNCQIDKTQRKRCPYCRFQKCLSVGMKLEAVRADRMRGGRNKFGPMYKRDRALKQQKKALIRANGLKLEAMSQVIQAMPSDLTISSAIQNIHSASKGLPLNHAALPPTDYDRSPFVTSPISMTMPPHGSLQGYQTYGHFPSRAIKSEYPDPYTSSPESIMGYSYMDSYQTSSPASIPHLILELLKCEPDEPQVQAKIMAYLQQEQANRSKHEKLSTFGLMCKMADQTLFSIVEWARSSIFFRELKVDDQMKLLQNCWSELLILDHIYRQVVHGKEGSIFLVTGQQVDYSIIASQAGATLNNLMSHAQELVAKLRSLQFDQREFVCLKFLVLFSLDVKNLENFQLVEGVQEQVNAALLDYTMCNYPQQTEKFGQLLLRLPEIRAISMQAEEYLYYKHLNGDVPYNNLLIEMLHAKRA

Turning to `c1cnn(-c2nc(N3CCOCC3)nc(N3CCOCC3)n2)c1`, the inhibition in experiment [1] is 29.5% (active); in experiment [2], 63.6% (active); in experiment [3], 48.2% (active); in experiment [4] it was 20.2%.
For `CN(CCC#N)Cc1cc(=O)oc2ccc3ccccc3c12` the same measures were 13.8%, 55.2% (active), 46.2% (active) and 5.57%.
For `Cc1cc(C)nc(-n2nc(C)cc2Nc2ccccc2)n1` the same measures were 4.56%, 35.7%, 19.6% and 24%.
Regarding `CCOc1ccc(NC(=O)COC(=O)c2cc([N+](=O)[O-])ccc2N2CCOCC2)cc1`, the inhibition in experiment [1] was 6.26%; in experiment [2], 55.9% (active); in experiment [3], 50.6% (active); in experiment [4], -1%.
For `O=C(Nc1nccs1)c1ccc(S(=O)(=O)NCC2CCCCC2)cc1` the same measures were 6.64%, 41.7% (active), 42.4% and 33.3% (active).
Turning to `O=C(Nc1nc(-c2cccs2)cs1)c1ccc([N+](=O)[O-])o1`, the inhibition in experiment [1] was -1.18%; in experiment [2], 51.9% (active); in experiment [3], 62.9% (active); in experiment [4] it was -34.9%.
For `Cc1cc(N2CCN(c3nc4ccccc4s3)CC2)n2ncnc2n1` the same measures were 21.5%, 52.4% (active), 54.6% (active) and 50.3% (active).
Consider `O=C(Nc1cc(Cl)ccc1-n1cncn1)c1ccc([N+](=O)[O-])o1`, for which the inhibition in experiment [1] is 27%; in experiment [2] it was 61.9% (active); in experiment [3] it was 61.8% (active); in experiment [4] it was -24.7%.
For the molecule `Cc1c([N+](=O)[O-])cc(C(=O)Nc2ccc(Cc3ccncc3)cc2)cc1[N+](=O)[O-]`, the inhibition was 7.17% in experiment [1], 48.7% (active) in experiment [2], 45% (active) in experiment [3] and -0.27% in experiment [4].
As to `O=C(Nc1ccc(Cl)cc1)/C(=C/c1cccc(O)c1)c1nc2ccccc2s1`, the inhibition in experiment [1] was 52% (active); in experiment [2] it was 78.1% (active); in experiment [3] it was 78.1% (active); in experiment [4] it was 71.2% (active); in experiment [5] it was 48.6% (active); in experiment [6] it was 80.7% (active).
With `COC(=O)c1ccc(NC(=O)CN2C(=O)CNC2=O)cc1`, the inhibition is 11.5% in experiment [1], 62.9% (active) in experiment [2], 50.9% (active) in experiment [3] and -6.93% in experiment [4].
On to `CC(C)Cn1c(N)c(C(=O)NCC2CCCO2)c2nc3ccccc3nc21` (stereo unspecified), for which the inhibition is 23.3% in experiment [1], 42.8% (active) in experiment [2], 37.3% in experiment [3] and 1.28% in experiment [4].
With `Cc1onc(-c2c(F)cccc2Cl)c1C(=O)Oc1ccccc1`, the inhibition in experiment [1] is -12.8%; in experiment [2], 41.9% (active); in experiment [3] it was 33.8%; in experiment [4], 11.2%.
In the same order, the values of `COc1ccc(-c2c(C)cc3oc(=O)cc(-c4ccccc4)c3c2C)cc1` are 10.6%, 54.8% (active), 45.4% (active) and 17.3%.
`CCC1CCCCN1C(=O)c1ccc([N+](=O)[O-])o1` (stereo unspecified): the inhibition in experiment [1] is 0.98%; in experiment [2], 47.5% (active); in experiment [3] it was 46.7% (active); in experiment [4] it was 3.65%.
As to `Brc1ccc2ncnc(NCc3ccccc3)c2c1`, the inhibition in experiment [1] was 30.5% (active); in experiment [2] it was 72.4% (active); in experiment [3] it was 59.9% (active); in experiment [4], 80.8% (active); in experiment [5], 21.7%; in experiment [6] it was 54.5% (active).
Consider `CCC(=O)Nc1ccc(NC(=O)CSc2nc3cc4c(cc3cc2C)CCC4)cc1`, for which the inhibition in experiment [1] is 9.63%; in experiment [2], 56.4% (active); in experiment [3], 50.7% (active); in experiment [4], 0.93%.
Regarding `CS(=O)(=O)c1ccc2nc(NC(=O)C3CC(=O)N(c4ccccc4)C3)sc2c1` (stereo unspecified), the inhibition in experiment [1] is 29.6% (active); in experiment [2], 60.4% (active); in experiment [3] it was 55.9% (active); in experiment [4], 11.3%.
For `O=C(Nc1ccc(S(=O)(=O)N2CCOCC2)cc1)c1cccc([N+](=O)[O-])c1` the same measures were -6.54%, 56.9% (active), 50.2% (active) and -5.35%.
For `COc1ccccc1NC(=O)c1ccc(NC(=O)CSc2nnnn2C)cc1` the same measures were 4.14%, 59% (active), 55.5% (active) and -1.96%.
Consider `CCC(C(=O)NCc1ccccc1)n1c(CSCCOc2ccccc2)nc2ccccc21` (stereo unspecified), for which the inhibition in experiment [1] is 21.1%; in experiment [2], 21.6%; in experiment [3], 25.1%; in experiment [4], 29%; in experiment [5], 19.5%; in experiment [6], 78.3% (active).
Turning to `COc1ccc(-c2cc(NC=O)c3ncc(-c4ccc(OC)c(OC)c4)n3c2)c(OC)c1`, the inhibition in experiment [1] is 65.5% (active); in experiment [2], 53.5% (active); in experiment [3] it was 62% (active); in experiment [4], 2.18%.
For `CN(C)c1ccc(NC(=O)CSc2nnc(-c3ccco3)c(-c3ccco3)n2)cc1` the same measures were 14.1%, 54.9% (active), 47.8% (active) and -2.61%.
For `CC(=O)Nc1ccc(NC(=O)CSc2nnc(-c3cc4ccccc4o3)n2C)cc1` the same measures were -0.36%, 42.7% (active), 43.9% (active) and -5.84%.
For `CCOC(=O)C(C)Oc1cccc2c(=O)n(CC(=O)Nc3ccc(OCC)cc3)ccc12` (stereo unspecified) the same measures were 4.74%, 60.1% (active), 58.8% (active) and -11.2%.
